Measurements reported in the supplement of paper PMC6555819.

Key:
Test in all cases: PBM binding z-score (relative to random genomic background probes); higher = stronger binding; sequences stand for … in GC…GCGATTGACAGCGTAGAATGAAGG
[1] = system: FXR:RXRa (NR concentration 270 nM, RXRa partner concentration 90 nM)
Procedure, shortened: (§1)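 Regression normalization was applied to scanned fluorescence from custom Agilent 4×180K protein-binding microarrays. Before scanning, arrays were incubated 1 h with ligand-free nuclear receptor dimers, and binding was detected with antibodies against each partner (one per run). Binding z-scores use the random background probes as reference.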

[2] = system: LXRa:RXRa (NR concentration 270 nM, RXRa partner concentration 90 nM)
Procedure, shortened: as §1

[3] = system: LXRa homodimer (NR concentration 270 nM)
Procedure, shortened: as §1

[4] = system: LXRb:RXRa (NR concentration 270 nM, RXRa partner concentration 90 nM)
Procedure, shortened: as §1

[5] = system: LXRb homodimer (NR concentration 270 nM)
Procedure, shortened: as §1

[6] = system: PPARa:RXRa (NR concentration 270 nM, RXRa partner concentration 90 nM)
Procedure, shortened: as §1

[7] = system: PPARg:RXRa (NR concentration 180 nM, RXRa partner concentration 90 nM)
Procedure, shortened: as §1

[8] = system: PPARg:RXRa 270nM:90nM, anti-RXR (NR concentration 270 nM, RXRa partner concentration 90 nM)
Procedure, shortened: as §1

[9] = system: PPARg:RXRa 30nM:10nM, anti-RXR (NR concentration 30 nM, RXRa partner concentration 10 nM)
Procedure, shortened: as §1

[10] = system: PPARg:RXRa 90nM:30nM, anti-RXR (NR concentration 90 nM, RXRa partner concentration 30 nM)
Procedure, shortened: as §1

Row | Sequence | PBM binding z-score [1] | PBM binding z-score [2] | PBM binding z-score [3] | PBM binding z-score [4] | PBM binding z-score [5] | PBM binding z-score [6] | PBM binding z-score [7] | PBM binding z-score [8] | PBM binding z-score [9] | PBM binding z-score [10]
1 | GCCATTAGTTGAAAGGGCAACCGAATGATTCTCG | 0.121 | 0.648 | 0.0731 | 0.887 | -0.56 | 2.25 | 2.41 | 4.11 | 1.8 | 3.93
2 | CCAGACAGGTGAGAACGTAACTCAGCCTCGATTA | -0.0139 | -0.0409 | 0.178 | 0.22 | -0.463 | 0.136 | 0.444 | -0.545 | -0.231 | -0.422
3 | TAGCCTCGGTCATGCGGGCCAGTATAGTGTCGGC | 0.522 | 0.28 | -0.0554 | -0.734 | -0.472 | -0.0733 | -0.325 | -0.494 | -0.587 | -0.372
4 | TCTTGTAGATCCACAGGAGGTTAAGAAAGATCGA | 0.0862 | 1.26 | -0.232 | 1.08 | -0.363 | 1.05 | -0.0307 | 1.43 | 2.66 | 1.83
5 | CTACCACGGTGAACAAGGTCGTTGATTACTATTC | 0.517 | 0.708 | 0.301 | 1.4 | -0.058 | 1.28 | 0.357 | 0.508 | -0.252 | 0.141
6 | AGTCAAAGTTCAGGACGAGGTAACGTATAGCACG | 4.44 | 4.03 | 1.43 | 1.92 | 0.317 | 3.43 | 4.7 | 5.09 | 2.17 | 4.27
7 | GCGACTGGGGCGTCAGCAGGTTACCATAACTTAA | -0.381 | -0.378 | -0.324 | 0.262 | -1.19 | 0.425 | 0.0029 | -0.411 | -0.842 | -0.965
8 | TTACCAAGGTGGAAGGTCGTTGATGCACGCCTTG | 0.529 | 0.656 | -0.194 | 0.41 | -0.809 | 2.03 | 2.43 | 4.41 | 1.94 | 4.21
9 | ACTATTAGTTGAGACGAGGGCAACCAATAGGTTG | 0.56 | 0.143 | -0.167 | 0.143 | -0.0545 | 0.282 | 0.647 | 0.464 | 0.235 | 0.58
10 | CGTCCAAGGTCAAAGGTCAGTGCAGAGATGACGG | 8.41 | 7.01 | 3.67 | 6.47 | 1.91 | 7.1 | 10.5 | 9.08 | 8.16 | 9.41
11 | CCTAGTTGGTCAGGAGGTCACACACCGGATATGA | 3.73 | 3.67 | 2.08 | 3.3 | 0.83 | 4.11 | 3.41 | 3.95 | 1.75 | 3.27
12 | CCGAGTAGGATATGGGGCATTCAGGCAACGGTGA | -0.328 | -0.279 | -0.104 | -0.307 | -0.496 | 1.11 | 1.26 | 2.01 | 0.579 | 1.45
13 | ATCTCTATGTAAAAGTTCAGTGAATCCCGAGGAT | 0.48 | 1.17 | 1.3 | 0.915 | 0.829 | 2.49 | 3.27 | 4.6 | 3.31 | 4.95
14 | CTCGAAAGGTCGCTTGAGGTGAGTATACGGATAA | 4.18 | 3.88 | -0.291 | 2.68 | -0.203 | 4.15 | 2.15 | 2.92 | 0.841 | 1.64
15 | CGTCAAAGTTCAAGGTAACGCAACAGAAAGCAGC | 6.65 | 5.28 | 2.35 | 3.52 | 1.08 | 4.51 | 4.65 | 5.25 | 2.32 | 4.14
16 | CGTCCAAGGTCATAGGCGGTCAGTGAAGACAGAT | 7.45 | 6.83 | 2.89 | 4.79 | 0.324 | 5.55 | 4.7 | 5.18 | 1.82 | 3.6
17 | TACCCTAGGTCAGATCGGGCCAGTATACGCTATA | 2.3 | 4.7 | 5.49 | 2.57 | 2.46 | 1.98 | 1.12 | 1.34 | 0.45 | 1.33
18 | CGTGAAAGTTCAACTAAGGTAACGTAAAGCACGC | 6.32 | 6.09 | 4.26 | 3.89 | 1.84 | 4.98 | 3.58 | 4.78 | 1.6 | 3.39
19 | CCGAGTAGGTTATGGGGCAATCAGGCAACGGTGA | 0.219 | 0.461 | 0.13 | 0.86 | -0.142 | 2.37 | 3.61 | 4.62 | 2.23 | 4.39
20 | CCTAGCAGGCCAGCGTCACTCAAGCATTTCGCTT | -0.634 | -0.323 | -0.436 | -0.45 | -0.612 | -0.652 | -0.466 | -1.02 | -1.25 | -0.939
21 | CGAACTAGGTCATCCCGGACAGTGAATACATTGA | 4.18 | 2.56 | 0.912 | 2.09 | 0.361 | 4.71 | 7.36 | 6.47 | 3.85 | 6.17
22 | CGAACTAGGTCAAGGACTGTGAATCTCCGCACGC | 3.02 | 2.02 | -0.179 | 1.36 | -0.152 | 4.37 | 7.06 | 6.47 | 4.05 | 5.99
23 | TCGAGTAGGTTAGGGGCATTCACAATGGCGTCGA | 0.495 | 0.167 | -0.286 | 0.973 | -0.112 | 1.38 | 1.01 | 1.84 | 1.59 | 1.94
